Assay outcomes as filed in PubChem.
Rows were chosen to be rich in hits. Some 0.67% of all compounds tested hit in one or more screens of this group.
S-ASM inh: Inhibitors of Secretory Acid Sphingomyelinase (S-ASM): qHTS | Sphingomyelin phosphodiesterase (Homo sapiens), P17405 | AID 504937, 2011 | 340,000 compounds, 0.006% hits | placental ASM, HMU-PC fluorogenic substrate, 60 min | Potency, µM (titrated, usually from 57.5 µM), for inactives: at the highest dose activity change, negative = inhibition, hits mostly inhibitors; active means well fitted inhibition curve with a large enough effect; inconclusive means small, poorly fitted or top-dose-only effect; inactive means no such curve, though single readings can be large or run the other way
Target sequence (P17405 47-631 limits assumed): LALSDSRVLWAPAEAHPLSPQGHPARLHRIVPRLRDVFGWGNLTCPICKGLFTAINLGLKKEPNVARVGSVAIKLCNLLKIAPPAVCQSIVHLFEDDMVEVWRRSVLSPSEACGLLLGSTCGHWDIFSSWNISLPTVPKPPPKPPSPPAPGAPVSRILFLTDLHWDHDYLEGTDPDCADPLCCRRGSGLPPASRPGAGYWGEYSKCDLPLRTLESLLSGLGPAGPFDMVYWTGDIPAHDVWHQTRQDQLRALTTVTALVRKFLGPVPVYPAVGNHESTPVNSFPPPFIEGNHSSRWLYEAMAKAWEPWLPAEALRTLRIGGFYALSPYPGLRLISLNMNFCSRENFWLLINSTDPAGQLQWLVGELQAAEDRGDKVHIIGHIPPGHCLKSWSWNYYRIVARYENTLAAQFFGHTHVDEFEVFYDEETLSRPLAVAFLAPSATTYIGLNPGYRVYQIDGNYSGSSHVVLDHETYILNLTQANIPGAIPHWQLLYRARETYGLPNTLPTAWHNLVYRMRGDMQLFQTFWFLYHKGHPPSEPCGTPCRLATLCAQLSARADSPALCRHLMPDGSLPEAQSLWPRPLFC
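Human placenta-derived ASM enzyme was preincubated with compound for 10 minutes at room temperature, then given fluorogenic substrate HMU-PC0 (9 uM final) for 60 minutes at 37 °C; a pH 10 stop preceded fluorescence reading at Ex 386/Em 447 nm.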
gsp agonist: qHTS for Agonist of gsp, the Etiologic Mutation Responsible for Fibrous Dysplasia/McCune-Albright Syndrome: qHTS. Potency, µM (highest dose often 76.9 µM), for inactives: top-dose activation (cAMP increase), usual class: activators. 340,000 compounds, 0.13% hits. gsp mutant cells, cAMP HTRF, 30 min. AID 624287, 2012; active means well fitted activation curve with a large enough effect; inconclusive means small, poorly fitted or top-dose-only effect, or another doubt; inactive means no such curve, though single readings can be large or run the other way; cell line not stated here;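 further: phosphodiesterase inhibitor Ro 20-1724 added with compounds to block cAMP breakdown; nearly all actives have a fitted effect of over 60% in size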
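Cells stably selected in G418 were plated at 2000/well, grown 16-24 hr, then given compounds in DMSO with the PDE inhibitor […] (300 uM solution added) for 30 min at 37C; cAMP was read by HTRF.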
Rango dissoc inh: qHTS Assay for Inhibitors of RanGTP induced Rango (Ran-regulated importin-beta cargo) - Importin beta complex dissociation | AID 540253, 2011 | Snurportin-1 (Homo sapiens) + GTP-binding nuclear protein Ran (Homo sapiens) + Importin … | Biochemical FRET Rango-importin beta, RanGTP-induced dissociation | 340,000 compounds, 0.071% hits | Potency, µM (top dose mostly 46.1 µM), without a hit: at the top dose activity change, negative = inhibition; further: % of control where 0% means no effect; nearly all actives have a fitted effect of over 45% in size
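Compounds sat 5 min at room temperature with 0.1 uM Rango biosensor plus 0.25 uM importin beta, then FRET pre-read. RanGTP-RCC1 (0.6 uM Ran, 2mM GTP, 0.2 uM RCC1) added for 45 min, and the CFP/YFP post-read measured blocked complex dissociation.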
Rango-impB inh: qHTS Assay for Inhibitors of Rango (Ran-regulated importin-beta cargo) - Importin beta complex formation. AID 540263, 2011. Potency, µM (titrated, usually from 92.2 µM), without a hit: at the highest dose inhibition of complex formation. 340,000 compounds, 0.031% hits. Rango CFP/YFP FRET sensor + importin beta, 45 min. Importin subunit beta-1 (Homo sapiens), Q14974;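 further: 0% = DMSO wells and 100% = buffer wells lacking importin beta; nearly all actives have a fitted effect of over 15% in size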
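FRET biosensor (snurportin 1 IBB flanked by EYFP and cerulean), 50 nM, with compound 5 min, then 0.125 microM importin beta in PBS, 1 mM DTT, 0.02% Tween-20, 0.1% BSA. CFP/YFP ratio read after 45 min at room temperature; pre-read flags interference.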
gsp antag: qHTS for Antagonists of gsp, the Etiologic Mutation Responsible for Fibrous Dysplasia/McCune-Albright Syndrome: qHTS. AID 624288, 2012. gsp-mutant cells, cAMP HTRF, 30 min. 340,000 compounds, 0.4% hits. Potency, µM (top dose mostly 76.9 µM), for the others: at the top dose activity change, negative = inhibition, usual class: inhibitors; calls by dose curve; cell line not stated here;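 further: intracellular cAMP measured with PDE inhibitor Ro 20-1724 present during compound exposure; on the % scale 0 is the no-effect control and ±100 the full control effect; nearly all actives have a fitted effect of over 65% in size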
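Cells in G418 medium, seeded 16-24 h, 37C; buffer exchange to DPBS + 1 mM CaCl2, 0.5 mM MgCl2, 0.05% BSA; cpds in DMSO + […] (300 uM stock), 30 min 37C; HTRF cAMP detection.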
* = called active by the depositor; i = inactive; ? = inconclusive; · = no result given; + = active, no number; [ ] = dose if it differs, or a comment. Unless noted, the call rests on the fitted dose curve. Potency means the concentration at half of the fitted maximal effect.

SMILES	S-ASM inh	gsp agonist	Rango dissoc inh	Rango-impB inh	gsp antag
CN1C(=O)C2(OCC(COc3ccc(Cl)cc3)O2)c2ccccc21 (stereo not drawn)	-4%	4%	-11%	1%	35µM*
COCCOC(=O)c1c(NC(=O)COC(=O)Cc2cccc(OC)c2)sc(C(N)=O)c1C	4%	17%	15%	0%	-20%
COC(=O)C(C(=O)OC)=C(/C=C/C=C/N(C)C)N(C)C	-5%	4%	9.2µM*	?	3%
O=C(O)c1cc(-c2ccc(Cl)cc2)n(-c2cccc(Cl)c2)n1	14%	17%[15.4 µM]	-6%	3%	-13%
N#C/C(=C\c1cc(Cl)ccc1O)C(=O)NC1CCCCC1	-1%	11%	-10%	0%	15%
CCOc1cccc2cc(-c3nnc(NCc4ccc5c(c4)OCO5)s3)c(=O)oc12	61%	-14%	1.3µM*	?	10%
C[C@@H]1CN([C@H](C)CO)C(=O)CCCn2nncc2CO[C@H]1CN(C)C(=O)c1ccc(N2CCN(C)CC2)cc1	·	-48%	·	·	·
CCCOc1ccc(/C=N/Nc2ccc(C(=O)O)cc2)c(OCCC)c1	264%	-14%[15.4 µM]	-14%	-1%	10µM*
CCCCn1c(N)c(N(CCC(C)C)C(=O)COC(=O)Cc2ccc(Cl)cc2)c(=O)[nH]c1=O	0%	-15%	-5%	-1%	6%
Cc1cc(C)n2nc3nc4c(cc3c2n1)CCCC4	i	14µM*	?	?	19%
Cc1ccc(S(=O)(=O)/N=C(/c2ccc(F)cc2)N2CCCCC2)cc1	2%	15%[15.4 µM]	16%	-2%	11%
O=C(NN1CCN(Cc2ccccc2Cl)CC1)c1ccc(Br)cc1	4%	15%[15.4 µM]	7%	1%	·
Cc1ccc(/C=C2\SC(=S)N(CCC(=O)NNS(=O)(=O)c3ccccc3)C2=O)cc1	-1%	-14%[15.4 µM]	10%	4%	50µM*
COc1cc(/C=N/NC(=O)c2nnn(-c3nonc3N)c2C(C)C)ccc1OCc1ccccc1	-26%	-7%	28%	-1%	25µM*
COC(=O)c1ccc(CNC(=O)COC(=O)/C=C/c2cccc(OC)c2)cc1	·	-1%	·	·	·
COC(CNC(=O)CN1CCN(Cc2ccccc2F)C1=O)OC	-1%	-6%	-8%	3%	9%
COc1cccc(C2C(C(=O)c3cc4cccc(OC)c4o3)=C(O)C(=O)N2c2cc(C)on2)c1OC (stereo not drawn)	3%	?	?	?	-2%[15.4 µM]
O=C(C1=C(O)C(=O)N(CCN2CCOCC2)C1c1cccc(F)c1)c1cc2ccccc2o1 (stereo not drawn)	-4%	7.1µM*	-28%	-1%	6%
COc1ccc(N2CCN(S(=O)(=O)c3c(C)nc4sccn4c3=O)CC2)cc1	-2%	-18%	4%	4%	3%
O=C(CNS(=O)(=O)c1ccccc1)NCC(=O)OCc1ccc(Cl)cc1	1%	7.9µM*	8%	-2%	0%
CCOC(=O)c1ccc(NC(=O)c2ccc3c(c2)C(=O)N(CC2CCCO2)C3=O)cc1 (stereo not drawn)	-6%	-19%	-8%	0%	32µM*
Nc1nc(-c2cccnc2)nc2sc3c(c12)CCCC3	36%	25%	?	1%	6%
CCn1c(CN2CCCCC2)nc2cc(S(=O)(=O)N3CCCCC3)ccc21	0%	-3%	9%	2%	11µM*
CC(C)(C)C1CCc2c(sc(NC(=O)C3CC=CCC3C(=O)O)c2C#N)C1 (stereo not drawn)	9%	-4%	-8%	7%	40µM*
CC1(C)CC[C@]2(C(=O)O)CC[C@]3(C)C(=CC[C@@H]4[C@@]5(C)CC[C@H](O[C@@H]6O[C@H](C(=O)O)[C@@H](O)[C@H](O[C@@H]7OC[C@H](O)[C@H](O)[C@H]7O)[C@H]6O)C(C)(C)[C@@H]5CC[C@]43C)[C@@H]2C1	1%	·	-15%	-1%	45µM*
SMILES	S-ASM inh	gsp agonist	Rango dissoc inh	Rango-impB inh	gsp antag
CCC(C)Sc1ccc(-c2nc3ccc(C)cn3c2NCc2ccccc2)cc1OC (stereo not drawn)	i	·	?	?	?
Cc1ccc2[nH]nc(C(=O)N3CCCC(C(=O)c4ccc(Cl)cc4)C3)c2c1 (stereo not drawn)	-5%	-13%[15.4 µM]	1%	-3%	14µM*
O=C(Nc1nc2ccccc2c(=O)s1)c1ccco1	0%	?	6%	0%	-2%
Cc1ccc(C)c(N2CCN(C(=O)c3nn(C)c4c3CS(=O)(=O)c3ccccc3-4)CC2)c1	-7%	1%	7%	3%	?
O=C(CCSc1nc(-c2ccco2)cc(C(F)(F)F)n1)NCC1CCCO1 (stereo not drawn)	-1%	-8%	26µM*	?	2%
CCCN1CCc2c(sc(NC(=O)Cc3ccc(F)cc3)c2C(N)=O)C1	31%	?	?	?	11%
COc1ccc(CCNC(=O)c2ccc([N+](=O)[O-])cc2Cl)cc1OC	-2%	-4%[15.4 µM]	-8%	-3%	-10%
CC(=O)N1CCc2cc(S(=O)(=O)NCCC(=O)N3CCc4ccccc4C3)ccc21	-1%	13%	-7%	1%	40µM*
Cn1cc(/C=C(\C#N)C(=O)Nc2ccccc2O)c2ccccc21	-14%	8%[15.4 µM]	18µM*[inhibitor]	?	?
O=C(CN1C(=O)CSc2ccc(S(=O)(=O)N3CCOCC3)cc21)N1CCCCC1	-2%	?	1%	2%	1%
COc1ccc(C(=O)NCC(=O)OCC(=O)NC(=O)c2ccc(C(C)(C)C)cc2)cc1OC	-7%	0%	4%	-1%	50µM*
COc1ccc(-c2ocnc2C(=O)N2CCN(C(=O)C(c3ccccc3)c3ccccc3)CC2)cc1	-1%	-8%[15.4 µM]	19%	-1%	25µM*
